The values below are quoted from earlier work in PubChem BioAssay AID977610.

Hit rate of the full screen: of about 3,600 compounds, about 3,600 (100%) were called active. No cut-off is given here; in the data, nearly all actives have Ki up to about 18000 µM. The set was probably picked from earlier hits. The list shows a part of the results. Numbered stars: 1 amine (or outer) side, 2 acyl side, 3 side chain; on linkers, the order of the positions; unused ones are H or OH. Starred links: 1 amine or outer side, 2 acyl side, 3 side chain; linkers in the order of their positions; H or OH if unused. Positions of bridges follow the written chain, without caps; N, C: chain ends. Bridge positions count the residues as written; N and C are the ends. Where a SMILES comes first, the peptide text is derived from it. Square brackets hold non-standard residues; d marks the D form. Residues, ends and D or L forms follow the SMILES beside them. Peptide text beside a SMILES is read from it. [ ]: non-standard residue; d: D form. The star is where a group is joined. X2 = CC[C@H](C)[C@H](N[*:1])c1cnnn1[C@@H](C)C(=O)[*:2]; X1 = C(CS[*:2])CN(CCCS[*:3])[*:1]; Orn(CH(NH2)2) = NC(N)NCCC[C@H](N)C(=O)O; Cbz = O=C(OCc1ccccc1)*; Dap = NC[C@H](N)C(=O)O; Nlys = NCCCCNCC(=O)O

This data set can be described thus: PubChem AID 977610. The following applies: PDB protein-ligand complexes, literature Ki.

`CCOC(=O)c1cc(C#N)c(N2CCC(C(=O)NS(=O)(=O)Cc3ccccc3)CC2)nc1C`: the Ki (protein: P2Y12R, PDB entry 4ntj) was 0.0439 µM (active).
Regarding `CC(C[P+](O)(O)O)C(=O)O` (configuration not stated), where the note is “protein: PHOSPHO-2-DEHYDRO-3-DEOXYHEPTONATE ALDOLASE DAH7PS, PDB entry 4uma”, the Ki is 3.9 µM (active).
Turning to `CC(=O)NC[C@@H](C=O)NC(=O)[C@H](Cc1ccccc1)NC(=O)[C@H](CC(C)C)NC(=O)OCc1ccccc1` (Cbz-Leu-Phe-[Dap](Ac)-aldehyde), the Ki (protein: 3C-like protease, PDB entry 4imq) is 1.5 µM (active).
For `CC(C)C[C@H](NC(=O)[C@H](C)NC(=O)OCc1ccccc1)C(=O)N[C@@H](CCC(=O)N(C)C)C(=O)O` (Cbz-Ala-Leu-Glu(NMe2)-OH), the Ki (protein: Genome polyprotein, PDB entry 4inh) is 0.56 µM (active).
For `CC(C)C[C@H](NC(=O)OCc1ccccc1)C(=O)N[C@@H](Cc1ccccc1)C(=O)N[C@H](C=O)CCC(=O)N(C)C` (Cbz-Leu-Phe-Glu(NMe2)-aldehyde), the Ki (protein: Genome polyprotein, PDB entry 4imz) is 0.12 µM (active).
Regarding `COc1cc([C@@H]2Nc3ccc(C(N)N)cc3[C@H]3c4ccccc4C[C@H]32)c(-c2ccc(C(=O)O)cc2)cc1O`, the Ki (protein: Factor VII, PDB entry 4ish) is 0.0019 µM (active).
`CC(=O)N[C@H]1CNC[C@H](O)[C@@H](O)[C@@H]1O`: the Ki (protein: Beta-hexosaminidase 1, PDB entry 4mss) is 0.4 µM (active).
`COc1cc2c(c(OC)c1OC)-c1ccc(OC)c(=O)cc1[C@@H](NC(C)=O)CC2`: the Ki (protein: Tubulin, PDB entry 4o2b) was 1.8 µM (active).
With `CC[C@H](C)[C@@H]1NC(=O)[C@H](C)n2cc(nn2)[C@@H]2CCCN2C(=O)[C@H]([C@@H](C)CC)NC(=O)[C@H](CO)NC(=O)[C@H](CCCCN)NC(=O)[C@H]([C@@H](C)O)NC(=O)[C@@H](NC(=O)[C@H](CCCNC(N)N)NC(=O)CN)CSSC[C@@H](C(=O)N[C@@H](Cc2ccccc2)C(=O)O)NC1=O` (H-G[Orn(CH(NH2)2)]CTKSI[X1]ICF-OH; disulfide 3-10), the Ki (protein: bovine CATIONIC TRYPSIN, PDB entry 4abi) is 0.0063 µM (active).
For `CC[C@H](C)[C@@H]1NC(=O)[C@@H]2CCCN2C(=O)[C@@H]2CCCN2C(=O)[C@H]([C@@H](C)CC)NC(=O)[C@H](CO)NC(=O)CN(CCCCN)C(=O)[C@H]([C@@H](C)O)NC(=O)[C@@H](NC(=O)[C@H](CCCNC(N)N)NC(=O)CN)CSSC[C@@H](C(=O)N[C@@H](Cc2ccccc2)C(=O)O)NC1=O` (H-G[Orn(CH(NH2)2)]CT[Nlys]SIPPICF-OH; disulfide 3-11), the Ki (protein: Cationic trypsin, PDB entry 4hgc) is 0.0001 µM (active).
On to `NCCCC[C@@H]1NC(=O)[C@H](CCC(N)=O)NC(=O)[C@H](Cc2ccc(O)cc2)NC(=O)[C@@H](NC(=O)[C@H](Cc2cccc3ccccc23)NC(=O)[C@H](CCCNC(N)N)NC(=O)[C@@H](N)CCCNC(N)N)CSSC[C@@H](C(=O)N[C@@H](CCCNC(N)N)C(=O)NCC(=O)N2CCC[C@@H]2C(=O)O)NC(=O)[C@H](CCCNC(N)=O)NC(=O)[C@H](CCCNC(N)N)NC(=O)[C@H](Cc2ccc(O)cc2)NC(=O)[C@@H]2CCCN2C(=O)[C@H]2CCCN2C1=O`, for which the Ki (protein: C-X-C chemokine receptor type 4, Lysozyme Chimera(CXCR4-3), PDB entry 3oe0) was 0.0025 µM (active).
In the case of `CC[C@H](C)[C@@H]1NC(=O)[C@@H]2CCCN2C(=O)[C@@H]2CCCN2C(=O)[C@H]([C@@H](C)CC)NC(=O)[C@H](CO)NC(=O)[C@H](CCCCN)NC(=O)[C@H]([C@@H](C)O)NC(=O)[C@@H]2CSSC[C@H](NC1=O)C(=O)N[C@@H](Cc1ccccc1)C(=O)N1CCC[C@H]1C(=O)N[C@@H](CC(=O)O)C(=O)NCC(=O)N[C@@H](CCCNC(N)N)C(=O)N2`, under “protein: bovine ?-trypsin, PDB entry 1sfi”, the Ki is 0.0001 µM (active).
With `CC[C@H](C)[C@@H]1NC(=O)[C@@H]2CCCN2C(=O)[C@H](C)n2nncc2[C@H]([C@@H](C)CC)NC(=O)[C@H](CO)NC(=O)[C@H](CCCCN)NC(=O)[C@H]([C@@H](C)O)NC(=O)[C@@H](NC(=O)[C@@H](N)CCCNC(N)N)CSSC[C@@H](C(=O)N[C@@H](Cc2ccccc2)C(=O)O)NC1=O` (H-[Orn(CH(NH2)2)]CTKS[X2]PICF-OH; disulfide 2-9), the Ki (protein: bovine CATIONIC TRYPSIN, PDB entry 4abj) is 0.034 µM (active).
Consider `NC(=O)[C@H](CCC(=O)O)NC(=O)[C@H](CCC(=O)O)NC(=O)[C@H](Cc1cc(-c2ccc(-c3cccc(Cl)c3)cc2)no1)C[P+](O)(O)c1ccc(Br)cc1`, for which the Ki (protein: Macrophage metalloelastase (F171D mutation), PDB entry 4gql) is 0.00026 µM (active).
Consider `NC(=O)[C@H](CCC(=O)O)NC(=O)[C@H](CCC(=O)O)NC(=O)[C@H](Cc1cc(-c2ccccc2)no1)C[P+](O)(O)c1ccc(Br)cc1`, for which the Ki (protein: Macrophage metalloelastase (F171D mutation), PDB entry 4gr3) was 0.0155 µM (active).
For the molecule `OC[C@]1(F)OC[C@H](O)[C@@H](O)[C@@H]1O`, the Ki (protein: ALPHA-1,4-GLUCAN LYASE ISOZYME 1, PDB entry 4amw) is 28300 µM (active).
As to `OC[C@@]1(F)OC[C@H](O)[C@@H](O)[C@@H]1O`, under “protein: ALPHA-1,4-GLUCAN LYASE ISOZYME 1, PDB entry 4amx”, the Ki is 6500 µM (active).
As to `NC1NN=C(S(N)(=O)=O)S1` (configuration not stated), the Ki (protein: human carbonic anhydrase II, PDB entry 2hnc) is 0.06 µM (active).
Regarding `C[C@@H]1C[C@H]2[C@@H]3CCC4=CC(=O)C=C[C@]4(C)[C@@]3(Cl)[C@@H](O)C[C@]2(C)[C@@]1(OC(=O)c1ccco1)C(O)CCl` (some centres not stated), the Ki (protein: Glucocorticoid receptor GR LBD, PDB entry 4p6w) is 0.0007 µM (active).
As for `Nc1[nH]c(N)c2ccccc12`, the Ki (protein: PDE10A2, PDB entry 4llj) is 380 µM (active).
As for `CNC(=O)CN[C@@H](C(=O)N1CC[C@H]1C(=O)NCc1ccc(C(N)N)cc1)C1CCCCC1`, the Ki (protein: THROMBIN, PDB entry 4ban) is 0.00243 µM (active).
As for `CCCNC(=O)CN[C@@H](C(=O)N1CC[C@H]1C(=O)NCc1ccc(C(N)N)cc1)C1CCCCC1`, the Ki (protein: THROMBIN, PDB entry 4bak) was 0.00122 µM (active).
For the molecule `CCNC(=O)CN[C@@H](C(=O)N1CC[C@H]1C(=O)NCc1ccc(C(N)N)cc1)C1CCCCC1`, for the setting “protein: THROMBIN, PDB entry 4baq”, the Ki is 0.00098 µM (active).
In the case of `CC[C@H](C)[C@H](NC(C)=O)C(=O)N[C@@H](Cc1ccc(O)cc1)C(=O)N[C@@H](Cc1ccc(O)cc1)[P+](O)(O)O`, the Ki (protein: Human angiotenisn converting enzyme N-domain, PDB entry 4bzs) was 0.075 µM (active).
On to `O=C(N[C@@H](Cc1ccccc1)[P+](O)(O)C[C@@H](Cc1cc(-c2ccccc2)no1)C(=O)N[C@@H](Cc1ccc(O)cc1)C(=O)O)OCc1ccccc1`, for which the Ki by setting is: (protein: ANGIOTENSIN-CONVERTING ENZYME N-DOMAIN, PDB entry 4ca6) 0.18 µM (active); (protein: ANGIOTENSIN-CONVERTING ENZYME, PDB entry 4ca5) 0.00041 µM (active); (protein: ANGIOTENSIN-CONVERTING ENZYME, PDB entry 4ca7) 0.044 µM (active).
Consider `O=C(N[C@@H](Cc1ccccc1)[P+](O)(O)C[C@H](Cc1cc(-c2ccccc2)no1)C(=O)N[C@@H](Cc1ccc(O)cc1)C(=O)O)OCc1ccccc1`, for which, where the note is “protein: ANGIOTENSIN-CONVERTING ENZYME, PDB entry 4ca8”, the Ki is 0.21 µM (active).
With `CC(C)C[C@H](NC(=O)[C@@H]1CSS[C@H]2CSSC[C@H](NC(=O)CNC(=O)[C@H](CCCN=C(N)N)NC(=O)CNC(=O)[C@H](CC(C)C)NC(=O)[C@H](C)NC(=O)[C@@H](NC(=O)CN)C2)C(=O)N[C@@H](CCC(=O)O)C(=O)N[C@@H](CC(N)=O)C(=O)N[C@@H](Cc2cnc[nH]2)C(=O)N[C@@H](CCCN=C(N)N)C(=O)N1)C(N)=O`, the inhibitory constant (Ki) (protein: Urokinase-type plasminogen activator, PDB entry 4os4) was 13.6 µM (active).
In the case of `CC(C)C[C@H](NC(=O)[C@@H]1CSSC[C@H]2C[C@H](NC(=O)CN)C(=O)N[C@@H](C)C(=O)N[C@@H](CC(C)C)C(=O)NCC(=O)N[C@@H](CCCN=C(N)N)C(=O)NCC(=O)N[C@@H](CSS2)C(=O)N[C@@H](CCC(=O)O)C(=O)N[C@@H](CC(N)=O)C(=O)N[C@@H](Cc2cnc[nH]2)C(=O)N[C@@H](CCCN=C(N)N)C(=O)N1)C(N)=O`, for the setting “protein: Urokinase-type plasminogen activator, PDB entry 4os5”, the Ki is 23.7 µM (active).
On to `CC(C)C[C@H](NC(=O)[C@@H]1CSSCCCN2CCCSSC[C@H](NC(=O)CNC(=O)[C@H](CCCN=C(N)N)NC(=O)CNC(=O)[C@H](CC(C)C)NC(=O)[C@H](C)NC(=O)[C@@H](NC(=O)CN)CC2=O)C(=O)N[C@@H](CCC(=O)O)C(=O)N[C@@H](CC(N)=O)C(=O)N[C@@H](Cc2cnc[nH]2)C(=O)N[C@@H](CCCN=C(N)N)C(=O)N1)C(N)=O` (H-GDALGRGCENHRCL-NH2; linker 2-8-13 via X1), for which the Ki (protein: Urokinase-type plasminogen activator, PDB entry 4os7) is 24 µM (active).
As for `CC(C)C[C@H](NC(=O)[C@@H]1CSS[C@@H]2CSSC[C@H](NC(=O)CNC(=O)[C@H](CCCN=C(N)N)NC(=O)CNC(=O)[C@H](CC(C)C)NC(=O)[C@H](C)NC(=O)[C@@H](NC(=O)CN)C2)C(=O)N[C@@H](CCC(=O)O)C(=O)N[C@@H](CC(N)=O)C(=O)N[C@@H](Cc2cnc[nH]2)C(=O)N[C@@H](CCCN=C(N)N)C(=O)N1)C(N)=O`, under “protein: Urokinase-type plasminogen activator, PDB entry 4os1”, the inhibition constant (Ki) was 2.5 µM (active).

By Ki is commonly meant a measure of affinity in units of concentration, obtained from inhibition or displacement.
